We go through 13 compounds from PubChem BioAssay (NCI).

Test systems include NCI-H23 lung; NCI-H226 lung; NCI-H322M lung; HOP-62 NSCLC; NCI-H460 lung; HOP-92 NSCLC; NCI-H522 lung; A549/ATCC NSCLC; 786-0 renal; COLO 205 colon.
Experiment in all cases: NCI-60 one-dose screen, 48 h (100 = growth as untreated, 0 = no growth, -100 = all killed)
Conditions in all cases: 10 µM unless noted

About 83,000 compounds went through this panel and 20% of them were active in at least one assay; those are over-represented in the sample as a whole.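 The endpoint reported here, percent growth, reads 100 for growth as untreated, 0 for no net growth and -100 for all cells dead.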 Unmarked numbers belong to inactive results. Activity calls are given as the source filed them. Rule for the calls: active = growth percent below 10; inactive = the rest.

On to `Cn1cc(-c2cc(N)n3nc(-c4c[nH]c5ccccc45)cc3n2)c2cc(Cl)ccc21`, for which the growth in the experiment with NCI-H23 lung was -70.7% (active); in the experiment on NCI-H226 lung, 16.6%; in the experiment on NCI-H322M lung it was -35.3% (active); in the experiment on HOP-62 NSCLC, -73.7% (active); in the experiment on NCI-H460 lung, -59.5% (active); in the experiment with HOP-92 NSCLC, -68.5% (active). Also, the growth in the experiment on NCI-H522 lung was -71.9% (active); in the experiment on A549/ATCC NSCLC, -37.8% (active); in the experiment on 786-0 renal, -67.8% (active); in the experiment on COLO 205 colon, -90.8% (active).

`CCCCNc1ccc2c3c(cccc13)C(=O)N(NCC(O)COc1ccc3c(C)cc(=O)oc3c1)C2=O` (stereo not given): the growth in the experiment on NCI-H23 lung was 87.4%; in the experiment with NCI-H226 lung, 87.5%; in the experiment on NCI-H322M lung, 91%; with HOP-62 NSCLC, 97%; with NCI-H460 lung it was 92.6%; with HOP-92 NSCLC, 78.2%. The growth with NCI-H522 lung is 83.2%; with A549/ATCC NSCLC it was 87%; in the experiment with 786-0 renal it was 101%; with COLO 205 colon, 92.2%.

In the case of `O=C1c2cccc3c(N4CCN(Cc5ccccc5)CC4)ccc(c23)C(=O)N1c1cccc(-c2nn(-c3ccccc3)cc2-c2nc3ccccc3s2)c1`, the growth in the experiment with NCI-H23 lung is 96%; in the experiment on NCI-H226 lung, 82%; in the experiment with NCI-H322M lung, 101%; in the experiment on HOP-62 NSCLC, 123%; with NCI-H460 lung, 110%; in the experiment on HOP-92 NSCLC it was 105%. Also, the growth with NCI-H522 lung was 104%; with A549/ATCC NSCLC, 113%; with 786-0 renal it was 101%; with COLO 205 colon it was 119%.

Take `Oc1cncc(-c2ccc3ncnc(N4CCc5cc(F)c(Cl)cc54)c3c2)c1`: the growth in the experiment with NCI-H23 lung was 47.8%; with NCI-H226 lung, 42.2%; in the experiment with NCI-H322M lung, 54.4%; in the experiment with HOP-62 NSCLC it was 49.5%; in the experiment on NCI-H460 lung it was 39.2%; in the experiment on HOP-92 NSCLC it was 40.9%. The growth in the experiment with NCI-H522 lung was 68.4%; with A549/ATCC NSCLC it was 40.4%; with 786-0 renal it was 35.4%; in the experiment with COLO 205 colon it was 77%.

On to `COc1cc(NC(=O)C(C)C)ccc1C(=O)NC(=S)Nc1ccc(S(N)(=O)=O)cc1`, for which the growth is 102% in the experiment on NCI-H23 lung; 115% in the experiment with NCI-H226 lung; 99.7% in the experiment on NCI-H322M lung; 91.6% in the experiment with HOP-62 NSCLC; 107% in the experiment on NCI-H460 lung; 78% with HOP-92 NSCLC. For the same compound, the growth with NCI-H522 lung was 76.3%; with A549/ATCC NSCLC, 106%; in the experiment on 786-0 renal it was 79.6%; in the experiment with COLO 205 colon, 118%.

Take `CCOc1ccccc1[C@H]1C(C(=O)c2ccc(Cl)cc2)C2(N[C@@H]1c1ccccc1)C(=O)Nc1ccc(Cl)cc12` (stereo not given in full): the growth in the experiment on NCI-H23 lung is 21.5%; in the experiment with NCI-H226 lung, 20.3%; in the experiment with NCI-H322M lung it was 48.7%; in the experiment on HOP-62 NSCLC it was 42.6%; in the experiment on NCI-H460 lung it was 17.3%; in the experiment with HOP-92 NSCLC, 2.97% (active). Also, the growth in the experiment with NCI-H522 lung was 34.1%; in the experiment on A549/ATCC NSCLC it was 40.5%; in the experiment with 786-0 renal it was 35%; in the experiment on COLO 205 colon it was 15.3%.

Regarding `CCCCCCCCCCCCCCCCCC(=O)Nc1ccc(OC)cc1`, the growth in the experiment with NCI-H23 lung was 105%; with NCI-H226 lung, 103%; in the experiment on NCI-H322M lung, 102%; in the experiment with HOP-62 NSCLC, 101%; with NCI-H460 lung, 109%; with HOP-92 NSCLC, 102%. Besides, the growth in the experiment with NCI-H522 lung is 88.2%; in the experiment on A549/ATCC NSCLC, 104%; in the experiment on 786-0 renal, 102%; in the experiment with COLO 205 colon, 120%.

Regarding `C/C(=N\Nc1ccc(S(N)(=O)=O)cc1)c1cnn(-c2cc(=O)[nH]c3ccc(Br)cc23)c1C`, the growth is 69.9% in the experiment on NCI-H23 lung; 62.3% with NCI-H226 lung; 77.7% in the experiment on NCI-H322M lung; 63.4% with HOP-62 NSCLC; 77.9% in the experiment with NCI-H460 lung; -2.47% (active) in the experiment on HOP-92 NSCLC. Also, the growth in the experiment with NCI-H522 lung is 5.07% (active); in the experiment with A549/ATCC NSCLC, 100%; with 786-0 renal, 85.9%; with COLO 205 colon it was 85.5%.

In the case of `COc1ccc(-n2c(NC(=O)N3CCN(C)CC3)c(C#N)c3ccccc32)cc1`, the growth in the experiment on NCI-H23 lung is 33.8%; with NCI-H226 lung, 11.4%; in the experiment on NCI-H322M lung, 90.2%; in the experiment on HOP-62 NSCLC, 30.5%; in the experiment on NCI-H460 lung, 30.7%; in the experiment with HOP-92 NSCLC, 44%. Further, the growth is 61.1% with NCI-H522 lung, 45.3% with A549/ATCC NSCLC, 44.2% in the experiment with 786-0 renal and 65.5% in the experiment with COLO 205 colon.

Turning to `O=C1CC(c2ccc(I)cc2)OC2C=Cc3ccccc3C12` (stereo not given), the growth in the experiment on NCI-H23 lung was 98.2%; with NCI-H226 lung, 90.7%; in the experiment with NCI-H322M lung, 103%; in the experiment with HOP-62 NSCLC it was 98.7%; in the experiment with NCI-H460 lung it was 108%; in the experiment on HOP-92 NSCLC, 101%. The growth in the experiment on NCI-H522 lung was 86.9%; in the experiment with A549/ATCC NSCLC it was 102%; with 786-0 renal, 99.2%; in the experiment on COLO 205 colon it was 118%.

`COC(=O)c1cc(C(=O)C(F)(F)F)n2c3ccccc3c3ccccc3c12`: the growth in the experiment on NCI-H23 lung was 83.6%; in the experiment with NCI-H226 lung it was 52.6%; in the experiment with NCI-H322M lung, 90.8%; in the experiment on HOP-62 NSCLC it was 41.1%; with NCI-H460 lung, 62.1%; in the experiment on HOP-92 NSCLC, 59.2%. The growth in the experiment on NCI-H522 lung is 96%; with A549/ATCC NSCLC, 92.8%; in the experiment on 786-0 renal, 24.2%; with COLO 205 colon, 79.7%.

`CN(C)c1nc(NCCNS(=O)(=O)c2ccc(C3=Nc4c(N)nc(N)nc4NC(c4ccc(C(F)(F)F)cc4)C3)cc2)nc(N2CCOCC2)n1` (stereo not given): the growth was 74% with NCI-H23 lung; 54.1% in the experiment with NCI-H226 lung; 84.2% in the experiment with NCI-H322M lung; 51.8% in the experiment on HOP-62 NSCLC; 35.6% with NCI-H460 lung; -17% (active) in the experiment with HOP-92 NSCLC. In addition, the growth was 35% in the experiment on NCI-H522 lung, 40.2% in the experiment with A549/ATCC NSCLC, 20.2% in the experiment with 786-0 renal and -14.2% (active) in the experiment with COLO 205 colon.

Regarding `Cc1cc(=O)oc2cc(OCC(O)CNN3C(=O)c4cccc5c(N6CCN(C)CC6)ccc(c45)C3=O)ccc12` (stereo not given), the growth in the experiment with NCI-H23 lung was 98.4%; with NCI-H226 lung it was 102%; in the experiment with NCI-H322M lung, 101%; with HOP-62 NSCLC, 99.8%; with NCI-H460 lung, 99.4%; in the experiment on HOP-92 NSCLC, 68.3%. Also, the growth in the experiment with NCI-H522 lung was 98.2%; in the experiment with A549/ATCC NSCLC, 99.8%; with 786-0 renal, 97.8%; in the experiment with COLO 205 colon, 87.7%.
